ABCB6 inh MLPCN = blocks the human ABCB6 transporter; Q9NP58; 0.19% of 360,000 active; K562-ABCB6 porphyrin accumulation, flow cytometry, 1 h; stronger effect = lower value; fluorescence ratio to DMSO, % at 10 µM;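 active = fluorescence ratio to DMSO below 75%, the collection mean minus 3 SD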;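 note: signal is porphyrin accumulated inside mitochondria; 100% equals median channel fluorescence of DMSO control wells; lower ratio means ABCB6 inhibition with less porphyrin fluorescence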
hiPSC survival = increases survival of single human iPS cells; survival enhancement, % at 20 µM; hiPSC single-cell survival, ATPlite luminescence; 100% = ROCK inhibitor wells, 0% = DMSO; AID 602274; 0.044% of 360,000 active; in the data active = survival enhancement above about 18%;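 note: cells exposed to compounds for 16 hours before the ATP read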
ANO1 block = blocks the mouse calcium-activated chloride channel TMEM16A; 1.2% of 310,000 active; AID 588511; Q8BHY3; HEK293 TMEM16A/YFP iodide influx fluorescence, ionomycin; normalized B-score (activity score, 25-100; higher = stronger inhibition) at 10 µM;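 active = ratio plate-corrected score three or more library SD toward inhibition, starting fluorescence score within five deviations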;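 note: score derived from kinetic fluorescence span divided by baseline fluorescence per well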
DAGLB inhibitor = blocks human DAGLB lipase activity; inhibition, % at 5.17 µM; 0.059% of 340,000 active; AID 504411; HEK293T DAGLB membrane lysate, EnzChek fluorogenic substrate; Q8NCG7; in the data active = inhibition above about 34%;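 note: 0% = enzyme with vehicle and 100% = wells lacking enzyme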
Target sequence (Q8NCG7 whole entry, looked up): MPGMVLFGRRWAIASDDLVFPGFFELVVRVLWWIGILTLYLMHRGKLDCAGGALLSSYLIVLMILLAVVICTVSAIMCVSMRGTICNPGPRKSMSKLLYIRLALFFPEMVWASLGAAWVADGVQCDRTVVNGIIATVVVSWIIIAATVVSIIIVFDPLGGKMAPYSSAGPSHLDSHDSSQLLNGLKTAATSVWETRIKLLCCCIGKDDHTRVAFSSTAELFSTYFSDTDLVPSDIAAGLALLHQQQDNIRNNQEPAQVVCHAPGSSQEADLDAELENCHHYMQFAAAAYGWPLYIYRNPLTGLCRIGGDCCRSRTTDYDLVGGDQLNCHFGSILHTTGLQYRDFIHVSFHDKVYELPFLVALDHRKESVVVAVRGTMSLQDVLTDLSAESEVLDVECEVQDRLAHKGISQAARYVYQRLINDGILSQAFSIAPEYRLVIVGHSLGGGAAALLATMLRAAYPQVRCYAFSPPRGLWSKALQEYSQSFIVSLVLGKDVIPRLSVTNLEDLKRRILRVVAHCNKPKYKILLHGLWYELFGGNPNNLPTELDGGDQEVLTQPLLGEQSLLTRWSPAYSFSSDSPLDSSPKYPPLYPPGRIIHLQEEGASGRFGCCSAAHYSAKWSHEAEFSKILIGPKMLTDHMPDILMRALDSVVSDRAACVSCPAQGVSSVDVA
TMEM16A act = mouse TMEM16A channel activation, primary screen; HEK293 TMEM16A/YFP-H148Q/I152L, iodide quench fluorescence; stronger effect = lower value; B-score at 10 µM; AID 623877; 0.3% of 340,000 active;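 active = fluorescence-ratio B-score plate-corrected deviation score at least 3 library SD below zero, with starting fluorescence score within 5 deviations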;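 note: channel opened by trigger with iodide after compound preincubation; score built on the fluorescence ratio of max minus min over baseline; more negative score means more quench and so TMEM16A activation or potentiation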
Active calls of the source: *; i = inactive; . = no result given. The list is not random: actives were taken first. Their share in the collection is about 1.5%.

SMILES	ABCB6 inh MLPCN	hiPSC survival	ANO1 block	DAGLB inhibitor	TMEM16A act
CC(C)C[C@H]1CN(CCCC[C@H]2CNC(=O)C(=O)N2CCc2ccc(O)cc2)C(=O)C(=O)N1CCc1ccc(O)cc1	101	0	.	.	.
Cc1cccc2c(C(=O)N3CCN(C(=O)c4ccco4)CC3)cc(-c3cccc(Br)c3)nc12	87	0	100*	1	i
O=c1cc(N=Nc2ccc(Cl)cc2)[nH]c(=O)[nH]1	102	2	i	2	i
CCCCCCCCN1[C@@H](CC(=O)OCC)c2cc(F)ccc2S1(=O)=O	101	-1	25*	-19	i
CC(=O)c1cc2c(cc1NC(=O)C1CN(C(C)=O)c3ccccc3O1)OCO2 (stereo unspecified)	114	0	.	-7	i
Cc1ccc2sc(NNC(=O)c3cc(=O)c4ccccc4o3)nc2c1C	122	-1	100*	23	i
Cc1csc(NC(=O)C(C)Oc2ccc(Cl)cc2C)n1 (stereo unspecified)	95	0	.	-1	i
CC(O)(c1ccc(F)c(F)c1)c1nc(-c2ccccc2)cs1 (stereo unspecified)	99	0	.	.	.
COc1ccc(-c2csc(NC(=O)c3c(OC)cccc3OC)n2)cc1	92	0	i	-3	i
COc1ccc(OCC(O)Cn2c(Br)nc3c2c(=O)[nH]c(=O)n3C)cc1 (stereo unspecified)	98	3	i	-2	-28*
COc1ccc2c(c1)C(C)=CC(C)(C)N2S(=O)(=O)c1ccc(C)cc1	97	-2	i	-11	i
CC(=O)N1CCCc2cc(S(=O)(=O)N3CCCC(C(=O)N4CCN(c5cc(C)ccc5C)CC4)C3)ccc21 (stereo unspecified)	104	0	25*	2	-4.9*
CC(C)Oc1ccc(C(CCN)C2CCCCC2)cc1 (stereo unspecified)	98	0	i	-2	i
COc1cccc(C(C(=O)NC2CCCCC2)N(C(=O)CNC(=O)c2ccco2)c2cccnc2)c1 (stereo unspecified)	105	-1	i	1	i
O=C1NCCn2ccc(=O)cc21	98	-1	i	0	i
COc1ccc(CN(C(=O)c2snc(C(N)=O)c2N)C(C(=O)NC2CCCC2)c2cc(OC)ccc2OC)cc1 (stereo unspecified)	94	0	i	3	i
C#CCOCCOCCOCCNc1nc(N2CCN(C(=O)CCCCCCCCCCNC(=O)[C@H]([C@@H](C)CC)n3cc(CCCCN=C(N)N)nn3)CC2)nc(N2CCN(C(=O)CCCCCCCCCCNC(=O)[C@@H]([C@H](C)O)n3cc(C)nn3)CC2)n1	100	2	25*	-1	-25*
COc1ccccc1/C=C1/C(=O)N(c2ccccc2)N=C1C	74*	0	i	2	i
Cc1cccc(/C=C2\Sc3ccc(C(=O)N4CCCCC4)cc3N(C)C2=O)c1	99	-1	i	-8	i
CCOC(=O)Nc1cccc(NC(=O)c2ccccc2F)c1	101	0	i	-2	-10*
COc1cc2ncnc(NCc3ccccc3)c2cc1OC	106	-2	i	1	i
CCCNC(=O)CS(=O)(=O)Cc1nc(-c2cccc(OC)c2)oc1C	105	1	i	0	i
CCCCCCn1c(=O)n2n(c1=O)[C@@H]1CN(S(=O)(=O)c3ccc(C)cc3)C[C@]1(O)[C@@H](OC(=O)NCc1ccco1)C2	93	-1	.	0	.
O=c1cc(CN2CCN(c3ccccc3O)CC2)nc2sccn12	96	5	i	1	i
CCC(=O)Oc1ccc(C(CC)C(CC)c2ccc(OC(=O)CC)cc2)cc1 (stereo unspecified)	96	0	100*	-1	i
SMILES	ABCB6 inh MLPCN	hiPSC survival	ANO1 block	DAGLB inhibitor	TMEM16A act
CN(C)c1ncc(S(=O)(=O)c2ccc(Cl)cc2)c(-c2ccc(Cl)cc2Cl)n1	99	-1	i	-7	-7.7*
CCOc1ncccc1C(=O)OCC(=O)NC(=O)c1ccccc1	89	-1	.	0	i
CCS(=O)(=O)c1ncc(Cl)c(C(=O)Nc2ccccc2OC)n1	69*	18	i	-2	i
Cn1c(=O)nc2n(Cc3ccccc3)c3ccccc3cc-2c1=O	105	2	100*	0	i
NC(=O)c1ccc(Nc2nc(C(N)c3ccccc3Cl)cs2)cc1 (stereo unspecified)	97	28*	.	.	.
CCOC(=O)N1CCC(NC(=O)C2CCCN(Cc3nc(-c4ccc(CC)cc4)oc3C)C2)CC1 (stereo unspecified)	91	0	25*	0	i
CCOC(=O)C1=CCN(S(=O)(=O)c2cccc(Cl)c2)C1c1ccc(F)cc1 (stereo unspecified)	99	5	.	.	.
Cc1ccc(S(=O)(=O)c2ccc(Cl)cc2)cc1S(=O)(=O)N1CCOCC1	99	-1	25*	0	i
CCOc1cc(/C=C(\C#N)C(=O)Nc2cccc(C(=O)O)c2)cc(Br)c1OC(=O)c1ccc(OC)cc1	104	1	100*	-14	i
O=C(CCSc1nc(-c2ccco2)cc(C(F)(F)F)n1)NCc1cccs1	99	-4	i	-5	i
CC(=O)[C@@]1(O)CC[C@H]2[C@@H]3CCC4=CC(=O)CC[C@]4(C)[C@H]3[C@@H](O)C[C@@]21C	100	1	100*	5	i
CCCSc1nc(N2CCOCC2)c2c(c1C#N)CC(C)(C)SC2	113	23*	i	-14	i
COc1ccc(CN2C(=O)C(C)N(C(=O)c3c(F)cccc3F)c3ccccc32)cc1 (stereo unspecified)	96	-1	i	-7	i
Cc1c(NC(=O)c2cccc(NC(=O)Cc3ccccc3Cl)c2)c(=O)n(-c2ccccc2)n1C	94	-2	.	-2	.
Cc1nc(SCC(=O)NC2CCCC2)c2oc3ccccc3c2n1	103	-1	.	-4	.
COc1ccc(-c2csc(NC(=O)c3ccccc3NS(=O)(=O)c3ccc(C)cc3)n2)cc1	93	3	100*	11	i
Cc1ccc(S(=O)(=O)n2nccc2-c2c(-c3ccc(Cl)cc3)noc2C)cc1	97	0	i	.	-4.9*
CC1=CC(=O)c2c(O)ccc(O)c2C1=O	.	.	100*	.	.
CCCNc1nc2c(c(=O)[nH]c(=O)n2C)n1Cc1cccc(Br)c1	97	2	i	5	-5.8*
c1ccc(CCNc2ncnc3scc(C4COc5ccccc5O4)c23)cc1 (stereo unspecified)	91	8	i	-7	i
CCCCn1cnc2c(cnn2-c2ccc(F)cc2)c1=O	99	-3	i	-2	i
CCCc1c(-c2ccc(O)cc2)nn(-c2ccc(O)cc2)c1-c1ccc(O)cc1	109	5	100*	2	i
COc1ccc(S(=O)(=O)Nc2ccc(F)c(F)c2)cc1C(=O)N1CCOCC1	101	2	i	3	i
CCn1c(Cl)c(C=O)s/c1=N\S(=O)(=O)c1ccccc1	38*	44*	i	-4	i
COc1cc(CC(CC(=O)O)CC(C)OCc2ccccc2)cc(OC)c1 (stereo unspecified)	97	20*	i	1	i
CCN(c1ccccc1)S(=O)(=O)c1cc(C(=O)Nc2ccc(Br)cc2)ccc1F	95	-4	25*	-4	i
Cc1ccc(S(=O)(=O)N2CCC(=O)N(C(COCc3ccc(C(F)(F)F)cc3)Cc3ccccc3)CC2)cc1 (stereo unspecified)	98	-3	i	-13	-34*

Bioassay records: PubChem, several laboratories
